aDG glyco act = activators of alpha-DG glycosylation, primary screen, uHTS, Pro5-aDG cells, AlphaScreen; AID 624168, 2012; activation, % at 10 µM; alpha-DG glycosylation AlphaScreen (IIH6); 0% Pro5, 100% B10-LARGE cell signal; 360,000 compounds, 0.22% hits;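 active = activation of at least 8% versus controls, or a plate z-score of at least 8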;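 note: Pro5 are CHO cells carrying HIG-tagged alpha-DG that lacks glycosylation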
HSP90 refold inh = HSP90 inhibitors, primary screen, cell lysate, luminescence; Rabbit reticulocyte lysate, luciferase refolding luminescence, 3 h; Heat shock protein HSP 90 (rabbit reticulocyte lysate; luciferase refolding); inhibition, % at 5.6 µM; 290,000 compounds, 0.91% hits;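 active = inhibition above the screen-wide mean plus 3 SD, computed separately per campaign, cut at about 16% in these data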;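 note: inhibitors lower the luminescence because luciferase stays unfolded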
TROY NFkB inh = inhibitors of TROY-driven NF-kB signaling, primary screen, Q293 LMP1-TROYcd cells, NF-kB luciferase, uHTS | 360,000 compounds, 0.98% hits | Q293 LMP1-TROYcd NF-kB luciferase reporter, 4 h | inhibition, % at 10 µM;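 active = compounds whose plate-normalised and pattern-corrected inhibition of the luciferase reporter signal at the single screening dose is 50% or more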
LGR2 antag = inhibitors of bursicon-induced LGR2 CRE-luciferase signal, primary screen, cell-based, HEK293, CRE-luciferase reporter, bursicon stimulation | Drosophila bursicon receptor LGR2 (rickets) | inhibition, % at 9.99 µM | 380,000 compounds, 0.35% hits | AID 720647, 2013 | bursicon-stimulated, 4 h;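 active = drop in luminescence signal, shown as inhibition above about 50% in the replicate tests, limit read from the data, passing the limit was not always enough; inconclusive = probably only some replicates passing the limit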;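 note: agonist challenge used bursicon conditioned medium at about half maximal strength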
TWEAK-Fn14 inh = inhibitors of TWEAK-Fn14 signaling, primary screen, luciferase reporter cells, uHTS; 360,000 compounds, 2% hits; inhibition, % at 10 µM; AID 1159606, 2016; TWEAK-stimulated Fn14 reporter cells, luciferase luminescence, 8 h; in the data active = inhibition above about 50%
EBV LMP1 NFkB = EBV LMP1-driven NF-kappaB luciferase reporter inhibitors, primary screen, cell-based, luminescence, single point | LMP1-induced NF-kappaB luciferase reporter cells | inhibition, % at 12.5 µM | 350,000 compounds, 0.69% hits | AID 504558, 2011; in the data active = inhibition above about 41%; inconclusive = no clear call, values can overlap the other calls
Large screens that a line does not name were inactive. Only some compounds are listed: those with a hit (about 2.6% of all), similar ones and a draw of the others.

CC(C)c1ccc2[nH]c(O)c(N=NC(=O)c3cccc(S(=O)(=O)N4CCCCC4)c3)c2c1	TWEAK-Fn14 inh 55
Cc1nc2ccc(NC(=O)c3cccc(S(=O)(=O)N(C)c4ccccc4)c3)cc2s1	TROY NFkB inh 60, TWEAK-Fn14 inh 72 (no result: LGR2 antag)
O=C(C#Cc1ccccc1)c1ccco1	TROY NFkB inh 58, LGR2 antag 50, TWEAK-Fn14 inh 94
O=C1C=Cc2cccc3ccc(O)c1c23	EBV LMP1 NFkB 43.9 (no result: HSP90 refold inh)
CC(=O)Nc1ccc(NC2=CC(=O)c3ccccc3C2=O)cc1	none
Cn1c(=NC(=O)c2ccccc2[N+](=O)[O-])sc2cc(S(C)(=O)=O)ccc21	TWEAK-Fn14 inh 51.2
CCC(=O)N(C)C[C@@H]1Oc2cc(C#CC(C)C)ccc2S(=O)(=O)N([C@@H](C)CO)C[C@@H]1C	none (no result: aDG glyco act, HSP90 refold inh, TROY NFkB inh, TWEAK-Fn14 inh, EBV LMP1 NFkB)
N#C/C(=C\c1ccccc1[N+](=O)[O-])C(=O)NCc1ccccc1	none
Cc1ccc(C)c(NC(=S)NC(NC(=O)/C=C/c2ccccc2)C(Cl)(Cl)Cl)c1 (configuration not stated)	TWEAK-Fn14 inh 55 (no result: LGR2 antag)
CN1c2ccccc2C(C)(C)C12C=Nc1c(ccc3ccccc13)O2 (configuration not stated)	TROY NFkB inh 70, TWEAK-Fn14 inh 71
Cc1ccc(S(=O)(=O)Nc2nc3ccccc3nc2Nc2cccc(S(=O)(=O)N3CCCC3)c2)cc1	TROY NFkB inh 54, TWEAK-Fn14 inh 69
CNC[C@H]1Oc2ccc(NC(=O)Nc3c(C)noc3C)cc2C(=O)N([C@@H](C)CO)C[C@@H]1C	none (no result: aDG glyco act, HSP90 refold inh, TROY NFkB inh, TWEAK-Fn14 inh, EBV LMP1 NFkB)
COc1ccc(C(=O)Nc2ccccc2C(=O)Nc2ccc(C(=O)O)cc2)cc1	TWEAK-Fn14 inh 81
Nc1c(-c2ccc3c(c2)OCCO3)oc2ccccc2c1=O	TWEAK-Fn14 inh 55
CCCC(=O)Nc1ccc2c(c1)C(=O)N(C)[C@@H]1CC[C@@H](CC(=O)NCCN3CCCCC3)O[C@H]1CO2	none (no result: aDG glyco act, HSP90 refold inh, TROY NFkB inh, TWEAK-Fn14 inh, EBV LMP1 NFkB)
Cc1ccc(-n2c(SCC(=O)N3CCCC3)nc3c(c2=O)SCC3)cc1	none (no result: aDG glyco act, TROY NFkB inh, LGR2 antag, TWEAK-Fn14 inh, EBV LMP1 NFkB)
CC1(C)SC(=S)N(NC(=O)Nc2cccc3ccccc23)C1N(O)C(=O)Nc1ccccc1 (configuration not stated)	TROY NFkB inh 55.4
O=C(N/N=C/c1cc(Br)c(O)c(Br)c1O)c1cccnc1	none
Fc1ccc(-c2nnc(-n3nnc4ccccc43)c3ccccc23)cc1	EBV LMP1 NFkB 53 (no result: LGR2 antag)
COc1cccc(NC(=O)Nc2nnc(CC(=O)Nc3ccccc3)s2)c1	TWEAK-Fn14 inh 51
C[C@H](CO)N1C[C@H](C)[C@H](CN(C)CC2CC2)Oc2ccc(NC(=O)CCC(F)(F)F)cc2CC1=O	none (no result: aDG glyco act, HSP90 refold inh, TROY NFkB inh, TWEAK-Fn14 inh, EBV LMP1 NFkB)
Cc1ccc(NC(=O)c2cc3ccccc3oc2=O)cc1S(=O)(=O)N(C)C	HSP90 refold inh 38, TROY NFkB inh 90, TWEAK-Fn14 inh 102, EBV LMP1 NFkB 64 (no result: LGR2 antag)
COc1ccccc1C#Cc1ccc2c(c1)O[C@H](CN(C)C(C)=O)[C@H](C)CN([C@H](C)CO)S2(=O)=O	none (no result: aDG glyco act, HSP90 refold inh, TROY NFkB inh, TWEAK-Fn14 inh, EBV LMP1 NFkB)
O=C(C[C@H]1CC[C@@H]2[C@H](COC[C@@H](O)CN2S(=O)(=O)c2cccc(Cl)c2)O1)Nc1ccccc1	none (no result: aDG glyco act, HSP90 refold inh, TROY NFkB inh, TWEAK-Fn14 inh, EBV LMP1 NFkB)
Cc1ccccc1S(=O)(=O)N[C@@H]1CC[C@H](CCn2cc(-c3ccc(F)cc3)nn2)O[C@H]1CO	none (no result: aDG glyco act, HSP90 refold inh, TROY NFkB inh, TWEAK-Fn14 inh, EBV LMP1 NFkB)
O=C1[C@H]2CCCC[C@H]2C(=O)N1CCCCN1CCN(c2nsc3ccccc23)CC1	EBV LMP1 NFkB 61.8 (no result: HSP90 refold inh)
CCC(=O)N(C)C[C@@H]1Oc2cc(-c3cncnc3)ccc2S(=O)(=O)N([C@H](C)CO)C[C@@H]1C	none (no result: aDG glyco act, HSP90 refold inh, TROY NFkB inh, TWEAK-Fn14 inh, EBV LMP1 NFkB)
C[C@@H]1CN([C@H](C)CO)C(=O)c2cc(C#C[C@@H](C)O)cnc2O[C@@H]1CN(C)C(=O)c1ccncc1	none (no result: aDG glyco act, HSP90 refold inh, TROY NFkB inh, TWEAK-Fn14 inh, EBV LMP1 NFkB)
Cc1nc2ccccn2c1C(=O)/C=C/c1ccc(F)cc1	none (no result: LGR2 antag)
S=c1nc(C2COc3ccccc3O2)[nH][nH]1 (configuration not stated)	none
Brc1ccc(C2=Nn3c(nnc3-c3n[nH]c4c3CCC4)SC2)cc1	TWEAK-Fn14 inh 60 (no result: LGR2 antag)

Compound activity (PubChem)
